Measured values as given in PubChem BioAssay (NCATS).
Records with an inconclusive call do not appear. Where a call stands in place of a potency, no number is given. Active and inactive are the calls of the source. Calls come from the whole dose curve.

Target: Atrial natriuretic peptide receptor 1 (Homo sapiens) (UniProt P16066)
Assay: Natriuretic polypeptide receptor (hNpr1) antagonism - Pilot CMLD screen (AID 1347052);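 note: HEK293 cells with hNpr1 stimulated by hNppA peptide at 0.1 nM; cGMP level read as GloSensor luciferase luminescence after agonist stimulation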
Conditions: HEK293 hNpr1 GloSensor cGMP luminescence, ANP-stimulated; series mostly up to 9.22 µM

Sequence of Atrial natriuretic peptide receptor 1 (Homo sapiens) (P16066 whole entry, looked up): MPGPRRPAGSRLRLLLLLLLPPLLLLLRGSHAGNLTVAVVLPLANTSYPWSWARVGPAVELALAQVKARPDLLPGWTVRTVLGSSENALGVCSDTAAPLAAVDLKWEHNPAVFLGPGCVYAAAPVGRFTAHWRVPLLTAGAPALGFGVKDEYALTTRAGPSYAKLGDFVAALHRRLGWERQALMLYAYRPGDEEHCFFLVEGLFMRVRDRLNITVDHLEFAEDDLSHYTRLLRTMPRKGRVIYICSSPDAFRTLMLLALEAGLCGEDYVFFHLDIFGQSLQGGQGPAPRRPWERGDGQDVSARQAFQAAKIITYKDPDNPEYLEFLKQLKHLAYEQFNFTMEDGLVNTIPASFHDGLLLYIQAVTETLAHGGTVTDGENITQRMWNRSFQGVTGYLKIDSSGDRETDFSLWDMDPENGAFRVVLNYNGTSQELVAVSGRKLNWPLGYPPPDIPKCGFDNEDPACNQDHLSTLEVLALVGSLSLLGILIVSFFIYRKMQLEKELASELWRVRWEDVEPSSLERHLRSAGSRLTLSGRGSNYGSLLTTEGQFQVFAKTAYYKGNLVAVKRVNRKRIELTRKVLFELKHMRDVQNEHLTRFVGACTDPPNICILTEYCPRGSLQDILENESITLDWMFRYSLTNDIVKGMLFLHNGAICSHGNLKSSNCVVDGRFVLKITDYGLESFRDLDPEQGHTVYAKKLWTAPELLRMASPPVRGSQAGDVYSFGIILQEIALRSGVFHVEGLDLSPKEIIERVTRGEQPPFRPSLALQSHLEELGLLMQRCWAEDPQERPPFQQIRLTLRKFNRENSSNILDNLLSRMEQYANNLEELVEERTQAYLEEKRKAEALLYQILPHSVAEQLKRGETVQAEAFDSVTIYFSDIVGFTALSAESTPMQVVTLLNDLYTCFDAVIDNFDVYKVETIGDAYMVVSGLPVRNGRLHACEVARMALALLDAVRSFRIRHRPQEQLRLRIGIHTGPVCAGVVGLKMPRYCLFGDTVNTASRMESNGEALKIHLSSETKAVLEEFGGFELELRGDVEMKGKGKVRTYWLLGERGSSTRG

SMILES	Potency
c1ccc(-c2nc(-c3cccs3)c(NC3CCCCC3)o2)cc1	inactive
COC1=C(C(=O)c2ccccc2)C(=O)[C@@]2(CC=C(C)C)C[C@H](C(=O)OCC(F)(F)F)C(C)(C)[C@@]1(CC=C(C)C)C2=O	inactive
CC1=CC[C@@H](COc2ccccc2)O[C@@]2(C1)C(=O)N(Cc1ccc(Br)cc1)c1cccc(Br)c12	inactive
CCc1cc2c(nc1CC)CCN(CCC(C)=NOC[C@H]1O[C@H](c3ccccc3)C=C[C@H]1Oc1ccc(OC)cc1)C2	inactive
Cc1ccccc1Nc1oc(-c2ccccc2)nc1-c1ccccc1F	inactive
Cc1ccccc1Nc1oc(-c2ccccc2)nc1-c1cccs1	inactive
CC(CCN1CCCc2nc(C)c(C)cc21)=NO[C@@H](C)CN1CCCCc2nc(C)c(C)cc21	inactive
C=C(C)[C@@H]1CC2=C(OC)C(CC=C(C)C)(CC=C(C)C)C(=O)C(C(=O)c3ccccc3)=C2O1	inactive
FC(F)(F)c1ccc(-c2nc(-c3ccccc3)oc2NCc2ccccc2)cc1	inactive
CC(CCN1CCCCc2nc(C)c(C)cc21)=NO[C@H](C)CN1CCCc2nc(C)c(C)cc21	inactive
COC[C@@H](O)[C@H]1OCc2ccccc2[C@@H]1C=Cc1ccccc1	inactive
CC(C)=CCCC(C)=CCN1C(=O)[C@@]2(CC(C)=CC[C@@H](C)O2)c2c(Br)cccc21	inactive
Cc1cc(C)cc(-c2cc3c(c(-c4c(O)c(-c5cc(C)cc(C)c5)cc5c4CCCC5)c2O)CCCC3)c1	inactive
Cc1ccccc1Nc1oc(-c2ccccc2)nc1-c1cccc2ccccc12	inactive
CCOC(=O)OC[C@H]1O[C@H](c2ccc(C(C)=O)cc2)C=C[C@H]1Oc1ccc(-c2ccccc2)cc1	inactive
COC(=O)C1=C[C@H]([C@@H](C)[C@H](OC)c2ccccc2Br)[C@H]2c3ccccc3O[C@@H]12	inactive
COC(=O)N1C(C=Cc2ccc3c(c2)OCO3)=Cc2ccccc2C1CC(C)=O (stereo not given)	inactive
CC(C)=NO[C@@H](C)CN1CCCc2nc(C)c(C)cc21	inactive
COC(=O)C1=C(C(=O)OC)[C@@H]2N(C)c3ccccc3[C@@]23C[C@@H](CO)N(C(=O)Nc2ccc(C(F)(F)F)cc2)C3=N1	inactive
COCOc1cc(OC)ccc1C(=O)C=Cc1ccc2c(c1)OCO2	inactive

SMILES	Potency
Cc1cccc(C)c1Nc1oc(-c2ccccc2)nc1-c1ccccc1F	inactive
COC(=O)C1=C(C)N(CC2CC2)C(=O)NC1CCc1ccccc1 (stereo not given)	inactive
CCN1C(=NCCc2cccs2)N[C@@H](CCc2ccccc2)[C@H](C(=O)NCCc2cccs2)[C@H]1C	inactive
CCOC(=O)CN1C(=O)[C@@]2(CC(C)=CC[C@@H](COc3ccccc3)O2)c2c(Br)cccc21	inactive
COc1ccc([C@@H](NC(=O)C(F)(F)F)C2CCCC=C2c2ccccc2)cc1OC (stereo not given in full)	inactive
CC(C)(C)Nc1oc(-c2ccccc2)nc1-c1cccc2ccccc12	inactive
CCc1cc2c(nc1CC)CCN(CCC(C)=NOC[C@@H](C)[C@H](OCc1ccccc1)C(C)C)C2	inactive
COC1=CC2C(=O)C([C@@H]3c4ccccc4C[C@]23C)C1(O)c1cccc(OC)c1 (stereo not given in full)	inactive
CC(CCN1CCCc2nc(C)c(C)cc21)=NO[C@H](C)CN1CCCc2nc(C)c(C)cc21	inactive
C[C@@H]1C[C@H]2[C@@H](Cc3ccccc3)C(=O)N3[C@@H](C[C@@H](C)[C@@H]3c3ccccc3)[C@@H](Cc3ccccc3)C(=O)N2[C@H]1c1ccccc1	inactive
COC1=C(C(=O)c2ccccc2)C(=O)[C@@]2(CC=C(C)C)C[C@@H]([S+](=O)([O-])c3ccccc3)C(C)(C)[C@@]1(CC=C(C)C)C2=O	inactive
CCN1C(=S)NC(c2cccc(C(F)(F)F)c2)C(C(=O)OC)=C1C (stereo not given)	inactive
FC(F)(F)c1cc(NC(=S)Nc2ccc3cc4ccccc4cc3c2)cc(C(F)(F)F)c1	inactive
COC(=O)C1=C(C)N(Cc2ccccc2)C(=NCCc2cccs2)NC1c1cccc(C(F)(F)F)c1 (stereo not given)	inactive
CN1c2ccccc2[C@@]2(O)C(=O)[C@@]1(C)[C@H]1Cc3ccccc3[C@H]12	inactive
COC(=O)C1=C(C)N(Cc2ccccc2)C(=NCC2CC2)NC1c1ccccc1 (stereo not given)	inactive
CC1=CC[C@@H](COc2ccccc2)O[C@@]2(C1)C(=O)N(Cc1ccc(F)cc1)c1cccc(Br)c12	inactive
O=C1N(Cc2ccc(Br)cc2)c2cccc(Br)c2[C@@]12O[C@H](COc1ccccc1)CC1=CCCC12 (stereo not given in full)	inactive
CC=C(C)[C@H](O)C[Si](C)(C)c1ccccc1	inactive
COC(=O)c1ccc(CN2C(=O)[C@@]3(CC(C)=CC[C@@H](COc4ccccc4)O3)c3ccccc32)cc1	inactive
